This is a sample that favours compounds with a hit; in the whole collection about 1.9% have one here.
PfHsp40 rescue = restores yeast growth despite PfHsp40 toxicity | growth rescue, % at 12.5 µM | S. cerevisiae expressing PfHsp40, growth rescue, ATP luminescence | 0.68% of 340,000 active | AID 504582; in the data active = growth rescue above about 28%, passing the limit was not always enough;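 note: yeast W303a lacking pdr1 and pdr3 grown in galactose medium; growth measured after three days at 30 °C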
PrP UTR inh = suppresses PrP 5' UTR mRNA reporter expression; cell-based PrP 5' UTR mRNA reporter, plate reader; inhibition, % (test concentration not listed); 0.35% of 340,000 active; in the data active = inhibition above about 52%; note: 0 = median of the neutral control wells
PrPC TRFRET = cell surface PrPC inhibition, primary TR-FRET screen | TR-FRET read-out | 0.43% of 370,000 active | P04156 | inhibition, % at 13.8 µM | AID 720596; in the data active = inhibition above about 24%; note: 0% = median of the test wells and 100% = reference compound wells
RecA intein inh = Mtb RecA intein splicing inhibition; P9WHJ3; cell-free RecA intein splicing, fluorescence; inhibition, % (test concentration not listed); 0.75% of 290,000 active; AID 2221; in the data active = inhibition above about 30%;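 note: 0% = vehicle wells and 100% = reference inhibitor control wells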
SSB-PriA inh = inhibitors of Klebsiella pneumoniae PriA binding to SSB C-terminal tail; AlphaScreen SSBct-PriA binding, biotinylated peptide; inhibition, % at 33 µM; 0.6% of 430,000 active; AID 1272365; in the data active = inhibition mostly above about 37%, no sharp cut-off; inactive = mostly below about 20%;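 note: plate controls were negative control peptide for no effect and reference peptide for full effect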
BJeLR viability = kills HRASV12-expressing BJeLR cells; 0.17% of 300,000 active; BJeLR (HRASV12) viability, CellTiter-Glo ATP luminescence, 48 h; inhibition, % (no concentration beside the values); in the data active = inhibition above about 50%
PrPC confirm = cell surface PrPC inhibition, TR-FRET confirmation; shares compounds with PrPC TRFRET; cell surface PrPC level; inhibition, % at 13.8 µM; 65% of 1,500 active; AID 743200; in the data active = inhibition above about 25%
LD9 cytotox = LD9 cell cytotoxicity, PrPc inhibitor counter-screen. shares compounds with PrPC TRFRET. LD9 cells cytotoxicity, luminescence viability. inhibition, % at 13.8 µM. 29% of 1,500 active. AID 743201; in the data active = inhibition above about 9.5%
* marks the source's active call; other numbers are inactive results; x = no result shown; + = active, no number.

SMILES	PfHsp40 rescue	PrP UTR inh	PrPC TRFRET	RecA intein inh	SSB-PriA inh	BJeLR viability	PrPC confirm	LD9 cytotox
O=C1C(Cc2ccccc2)Nc2ncnc(N3CCOCC3)c2N1Cc1ccccc1 (stereo unspecified)	-1	-11	1	x	5	x	x	x
O=C(Nc1ccc(N2CCN(C(=O)c3ccccc3)CC2)cc1)c1ccc([N+](=O)[O-])o1	2	17	26*	-1	-6	-1	22	93*
COc1ccc(C(=O)c2c(C)[nH]n(-c3ccccc3)c2=O)cc1OC	x	x	x	x	-2	x	x	x
CO[C@H]([C@H](C)/C=C/N(C)C=O)[C@@H](C)C(=O)CC[C@H](C)[C@H](O)[C@H](C)[C@H]1OC(=O)/C=C/C(C)=C/[C@H](O)[C@H](OC)C[C@@H]2C=CC[C@@H](C[C@H](OC)[C@@H](CO)[C@@H](OC)C[C@@H](OC)[C@@H]1C)O2	x	x	37*	x	x	x	32*	23*
C[C@@H]1C[C@@H]([C@H](O)CC2CC(=O)NC(=O)C2)C(=O)[C@@H](C)C1	40*	45	82*	x	2	x	86*	33*
O=[N+]([O-])c1cccc2cnccc12	1	-10	-29	x	1	x	x	x
O=C(NNC(=S)NCC(Cl)Cc1cccc(C(F)(F)F)c1)c1ccccc1 (stereo unspecified)	x	x	x	x	9	x	x	x
COC(CNC(=O)CCS(=O)(=O)c1ccccc1)c1ccc(C)s1 (stereo unspecified)	x	x	x	x	4	x	x	x
Cn1cnc(S(=O)(=O)N2CC(N3C(=O)CCC3=O)C2)c1	x	x	x	x	-20	x	x	x
Cc1ccc(C)c(NC(=O)C2COc3ccccc3C2)c1 (stereo unspecified)	x	x	x	x	1	x	x	x
O=C(O)c1ccccc1C(=O)N1CCCC1	x	x	x	x	-1	x	x	x
O=C(O)c1cc(-c2ccc(Br)s2)nc2ccccc12	10	-16	33*	-7	-9	2	53*	-7
Cc1ccc(C)c(S(=O)(=O)N2CCN(C(=O)c3ccccc3Cc3ccccc3)CC2)c1	0	-17	55*	2	-14	13	0	-3
CCCCCCCCn1c2c(c(=N)c3ccccc31)CCC2	0	-19	29*	10	-4	29	44*	38*
COCCCNC(=O)C(=O)Nc1nccs1	x	x	x	x	-24	x	x	x
O=C(Nc1ccc(Cl)c(C(F)(F)F)c1)c1cn[nH]n1	x	x	x	x	7	x	x	x
O=C(Nc1ccc(N2CCN(C(=O)c3ccco3)CC2)cc1)c1ccc2c(c1)OCO2	0	-12	25*	x	-5	-19	15	3
COc1ccccc1-c1ncn(Cc2cccc(-c3ccccc3)c2)c1CC(C)C	x	x	27*	x	x	x	15	7
CCCc1c(-c2ccc(F)cc2F)ncn1Cc1cccc(-c2ccccc2)c1	x	x	30*	x	x	x	18	8
O=C(Nc1ccc2c(c1)OCO2)c1cc(C2CCCCN2S(=O)(=O)c2cccs2)on1 (stereo unspecified)	x	x	57*	x	x	x	48*	2
CN(CC(=O)Nc1ccccc1C(F)(F)F)C(=O)c1cc(-c2cccs2)nn1-c1ccccc1	x	-13	25*	-4	1	1	49*	0
CCOC(=O)c1c(C)[nH]c(C(=O)OCC(=O)Nc2sc(C(=O)N(C)C)c(C)c2C(=O)OCC)c1C	-1	-9	6	-1	-6	-5	x	x
Cn1c(SCC(=O)c2ccccc2)nnc1-c1c[nH]c2ccccc12	x	x	x	x	15	x	x	x
Cc1ccc(Cl)cc1NC(=O)c1ccc(Cn2cc(Cl)cn2)cc1	0	-2	27*	1	-15	1	24	3
CCc1c(C)nc2c(Br)cccc2c1SCCC#N	0	-5	64*	4	-22	6	90*	-5
SMILES	PfHsp40 rescue	PrP UTR inh	PrPC TRFRET	RecA intein inh	SSB-PriA inh	BJeLR viability	PrPC confirm	LD9 cytotox
Cc1cc2cc(CNS(=O)(=O)c3ccccc3)ccc2n1C	4	-32	35*	10	16	4	29*	-5
O=C1C(=O)N(CCCn2ccnc2)C(c2ccc(Cl)cc2)/C1=C(\O)c1ccc2c(c1)OCCO2 (stereo unspecified)	2	-12	32*	-11	x	-2	12	-4
Cc1cc(C)c(S(=O)(=O)NCc2ccncc2)c(C)c1	-2	-11	40*	5	2	2	35*	6
O=C(COc1cccc2cccnc12)Nc1cccc(S(=O)(=O)N2CCCC2)c1	0	3	31*	x	-3	x	5	0
COc1cc(C)c(C)cc1S(=O)(=O)NCC1CCN(c2nc3ccccc3o2)CC1	x	x	x	x	-4	x	x	x
NC(=S)NN=Cc1nccc2c(C(F)(F)C(F)(F)C(F)(F)F)cccc12	x	x	28*	x	x	x	29*	60*
N#Cc1ccc(C(=O)NN=Cc2cn(CC(=O)O)c3ccccc23)c(F)c1	x	x	x	x	0	x	x	x
COc1cccc2cc(C(=O)Nc3cnc4cc(C(F)(F)F)nn4c3)oc12	x	x	x	x	-14	x	x	x
CC1(C)NC(=O)N(CC(O)COc2ccc(-c3ccc(C#N)cc3)cc2)C1=O (stereo unspecified)	1	-3	30*	-1	-20	5	14	9
C=CCN1C(=O)C(C)(C)COc2cc(NC(=O)OC)ccc21	x	x	x	x	-7	x	x	x
Cc1ccccc1Cn1nc(C)c(NC(=O)c2cc(CC(C)C)on2)c1C	0	-12	7	1	4	1	x	x
CCC(CC)C(=O)NCCn1ncc2c(=O)n(Cc3cccc(Cl)c3)cnc21	x	x	x	x	6	x	x	x
CCOc1ccc(C(=O)Nc2cnn(Cc3ccc(Cl)c(Cl)c3)c2)cc1	-1	2	27*	4	-5	4	23	-4
C[C@@H]1CN([C@H](C)CO)C(=O)c2cc(NS(=O)(=O)c3cn(C)cn3)ccc2O[C@@H]1CN(C)S(C)(=O)=O	0	-29	2	x	-1	x	x	x
N#CNC(=Nc1cccc(F)c1)SCc1ccccc1F	2	-5	26*	2	-16	5	17	8
CCOc1ccc(-n2ccnc2SCC(=O)N2CCCc3ccccc32)cc1	0	-12	5	1	25	-27	x	x
Cc1nc(SC2CCOC2=O)c2c(C)c(C)sc2n1 (stereo unspecified)	0	-4	98*	2	0	-8	103*	-3
COc1cccc2c(=O)c(C(=O)NCCc3ccccc3)c[nH]c12	1	-41	25*	x	-7	x	12	-4
O=C(NNC(=O)c1cc(F)c(F)cc1Cl)c1ccc(NS(=O)(=O)c2cccs2)cc1	1	x	8	x	-7	x	x	x
COc1ccc(NC(=O)c2cc(-c3cc(Cl)ccc3OC)n[nH]2)c(OC)c1	x	x	28*	x	x	x	19	1
Cn1c(=NC(=O)c2ccc([N+](=O)[O-])cc2)sc2cc3c(cc21)OCCO3	x	x	x	x	-7	x	x	x
CCc1c(-c2ccccc2OC)ncn1Cc1cccc(-c2ccccc2)c1	x	x	23	x	x	x	x	x
